Experimental data taken from PubChem BioAssay (NCI).
This is part of a sample that, as a whole, favours compounds with a hit. Of some 79,000 tested, about 15% had one in any assay. The source made the active and inactive calls. No stated cut-off is given here; in the data, active means growth inhibition above about 70%; inactive means the rest.

Tests used:
[1] = NCI Yeast Anticancer Drug Screen. Data for the rad50 strain (AID 155);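 further: 0% = growth of vehicle-only cultures of the same strain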; settings: S. cerevisiae rad50 strain growth inhibition; at 50.0 µM; stronger effect = higher value
How it was run: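 Vehicle-treated cultures provide the reference for the growth inhibition reported for compound-exposed, repair-deficient yeast.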

[2] = NCI Yeast Anticancer Drug Screen. Data for the mec2-1 strain (AID 157); settings: S. cerevisiae mec2-1 strain, at 50.0 µM, stronger effect = higher value
How it was run: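 Yeast mec2-1 mutant treated with compound. Readout: growth inhibition vs vehicle controls.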

[3] = NCI Yeast Anticancer Drug Screen. Data for the sgs1 mgt1 strain (AID 161);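 further: 0% = growth of cultures given vehicle only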; settings: S. cerevisiae sgs1 mgt1 strain, at 50.0 µM, stronger effect = higher value
How it was run: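 Genetically altered yeast, compound exposure, growth inhibition relative to vehicle.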

[4] = NCI Yeast Anticancer Drug Screen. Data for the cln2 rad14 strain (AID 165);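 further: 0% = growth equal to vehicle treated cultures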; settings: S. cerevisiae cln2 rad14 strain, at 50.0 µM, stronger effect = higher value
How it was run: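 cln2 rad14 yeast strain; compound exposure; growth inhibition read vs vehicle controls.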

[5] = NCI Yeast Anticancer Drug Screen. Data for the bub3 strain (AID 167); settings: S. cerevisiae bub3 mutant strain, at 50.0 µM, stronger effect = higher value
How it was run: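 Mutant yeast screening strain plus compound; vehicle-treated cultures serve as the 0% inhibition reference.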

[6] = NCI Yeast Anticancer Drug Screen. Data for the mlh1 rad18 strain (AID 175); settings: S. cerevisiae mlh1 rad18 strain growth inhibition; at 50.0 µM; stronger effect = higher value
How it was run: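 Yeast w/ defined DNA-repair lesions; compound exposure; growth vs vehicle controls → % inhibition.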

Row | SMILES | growth inhibition [1] | growth inhibition [2] | growth inhibition [3] | growth inhibition [4] | growth inhibition [5] | growth inhibition [6]
1 | COc1c2c(c(OC)c3c(=O)c4ccccc4[nH]c13)OCO2 | 12.6% (inactive) | -8.85% (inactive) | 26.9% (inactive) | -2.25% (inactive) | 18.2% (inactive) | 22.9% (inactive)
2 | CCSCC(C)C(=O)OC (configuration not stated) | -26.6% (inactive) | -0.4% (inactive) | -14.3% (inactive) | 23.6% (inactive) | 2.85% (inactive) | -40.3% (inactive)
3 | CC(=O)NCC1OCC2OC(C)(C)OC12 (configuration not stated) | 3.35% (inactive) | -5% (inactive) | -11.7% (inactive) | -73.8% (inactive) | -12.1% (inactive) | -8.8% (inactive)
4 | OC1CCC(O)[C@H]2[C@@H]1[C@@H]1S[C@H]2c2ccccc21 (some centres not stated) | -2.55% (inactive) | -14.8% (inactive) | -22.4% (inactive) | 1.7% (inactive) | -10.3% (inactive) | -1.85% (inactive)
5 | CC1=N[C@](C)(C2CC3C=CC2C3=O)COC1=O (some centres not stated) | -15.5% (inactive) | -18.5% (inactive) | -27% (inactive) | -1.9% (inactive) | -11.6% (inactive) | -5.45% (inactive)
6 | C=CCSC(=S)NC | -6.2% (inactive) | -7.5% (inactive) | -2.7% (inactive) | 10.2% (inactive) | -0.9% (inactive) | 8.4% (inactive)
7 | CCSC1=C(C)N(C=NC(C)(C)C)CC1 | -3.7% (inactive) | -23.5% (inactive) | -38% (inactive) | 7.4% (inactive) | -28.8% (inactive) | -14% (inactive)
8 | C/C(=N\NC(=O)/C(C#N)=C\c1ccc(N(CCC#N)CCC#N)cc1)c1ccccc1 | 0.2% (inactive) | -14.2% (inactive) | -20.5% (inactive) | -6.9% (inactive) | -7.4% (inactive) | -1.95% (inactive)
9 | c1ccc(C2OCCO2)cc1 | 4.05% (inactive) | -15.2% (inactive) | -6.7% (inactive) | 6.6% (inactive) | -0.2% (inactive) | 10.4% (inactive)
10 | NN1CCCC(O)C1 (configuration not stated) | -0.15% (inactive) | -18.4% (inactive) | 4.75% (inactive) | 4.5% (inactive) | 5.1% (inactive) | 5.4% (inactive)
11 | CCCCCCCCCCCCCCCC(=O)NOCc1cscn1 | -0.8% (inactive) | -29.1% (inactive) | -3.25% (inactive) | -22.1% (inactive) | -12.8% (inactive) | 6.1% (inactive)
12 | CC1(C)O[C@@H]2C[C@H]3[C@@H]4C[C@H](F)C5=CC(=O)C=C[C@]5(C)[C@@]4(F)[C@@H](O)C[C@]3(C)[C@]2(C(=O)CO)O1 | -1.8% (inactive) | -25.6% (inactive) | 0.25% (inactive) | -4.75% (inactive) | -57.8% (inactive) | -8.35% (inactive)
13 | Cc1c(C)c(O)c(C)c(C)c1O | -8.8% (inactive) | -17.1% (inactive) | -4.85% (inactive) | -13.2% (inactive) | 6.85% (inactive) | 11.4% (inactive)
14 | CCC(/C=C/C(C)C1CCC2C3CC=C4CC(OC(=O)Nc5ccccc5)CCC4(C)C3CCC12C)C(C)C (configuration not stated) | -6.65% (inactive) | 2.1% (inactive) | -4.9% (inactive) | 77.2% (active) | 5.55% (inactive) | 57.5% (inactive)
15 | COC(=O)c1ccccc1-c1ccccc1[N+](=O)[O-] | 3.15% (inactive) | -1.75% (inactive) | 2.5% (inactive) | 2.6% (inactive) | -7.35% (inactive) | -3% (inactive)
16 | COc1cccc(C[n+]2cc([O-])on2)c1 | -16.1% (inactive) | 26.1% (inactive) | -3.3% (inactive) | -27.5% (inactive) | 21.1% (inactive) | 18.4% (inactive)
17 | CC(NC(=O)c1ccccc1)c1ccc[nH]1 (configuration not stated) | 8.75% (inactive) | -9.2% (inactive) | 0.05% (inactive) | -15.2% (inactive) | -25.6% (inactive) | -0.15% (inactive)
18 | O=C1CCCC1Sc1ccccn1 (configuration not stated) | -14.4% (inactive) | -11.5% (inactive) | -29.6% (inactive) | -8.5% (inactive) | -7.15% (inactive) | -32.2% (inactive)
19 | C=C(CCC(Cl)C(O)CO)[Si](C)(C)C (configuration not stated) | 37.5% (inactive) | -19.2% (inactive) | 52% (inactive) | 45.3% (inactive) | 49.2% (inactive) | 48.6% (inactive)

Row | SMILES | growth inhibition [1] | growth inhibition [2] | growth inhibition [3] | growth inhibition [4] | growth inhibition [5] | growth inhibition [6]
20 | O=C(COc1ccccc1)Nc1ccc(C(=O)O)cc1 | -2.95% (inactive) | -3.6% (inactive) | -3.35% (inactive) | 1.85% (inactive) | 22.1% (inactive) | 25.3% (inactive)
21 | Cc1cc2c(cc1C)N1C(Cl)=C3CCCCC3=C(C#N)C1N2 (configuration not stated) | 30.7% (inactive) | 30.4% (inactive) | 20.5% (inactive) | 28.3% (inactive) | 13.9% (inactive) | -8.95% (inactive)
22 | OC(c1ccccc1)(C(F)(F)F)C(F)(F)F | 3% (inactive) | 5.85% (inactive) | 6.1% (inactive) | 14.3% (inactive) | 9.9% (inactive) | 8.75% (inactive)
23 | CCNS(=O)(=O)c1ccc2c(c1)nc(C)n2CC | 16.4% (inactive) | -27.6% (inactive) | -3.5% (inactive) | 13.1% (inactive) | 23.6% (inactive) | 11.5% (inactive)
24 | CCc1[nH]c(=O)c2oc3cc4ccccc4cc3c2c1C(=O)O | -43.9% (inactive) | -35.5% (inactive) | -55.6% (inactive) | -29.4% (inactive) | -17.8% (inactive) | -70.3% (inactive)
25 | O=C(Cl)c1cc2ccccc2c2c(=O)c3ccc4cc5ccccc5cc4c3[nH]c12 | -51.6% (inactive) | -3.2% (inactive) | -10.4% (inactive) | -53.8% (inactive) | -13.2% (inactive) | -11.6% (inactive)
26 | N=c1c(C(=O)O)cccn1O | 8.1% (inactive) | -5.1% (inactive) | 9.1% (inactive) | -50.9% (inactive) | -6.55% (inactive) | 4.9% (inactive)
27 | O=C(Cl)c1ccc2ccccc2c1 | 45.8% (inactive) | 8.3% (inactive) | 3% (inactive) | -43% (inactive) | -20.4% (inactive) | 29.4% (inactive)
28 | NC(=S)c1ccc[n+]([O-])c1 | 15.6% (inactive) | 10.1% (inactive) | 20.2% (inactive) | -13.7% (inactive) | 6.9% (inactive) | 6.85% (inactive)
29 | CCCCN(CCCC)CC(C)O (configuration not stated) | -21.8% (inactive) | -35.8% (inactive) | -22.4% (inactive) | 16.9% (inactive) | -12.9% (inactive) | -18.6% (inactive)
30 | CCN(CC)c1cc2oc(=O)cc(C)c2cc1NC(=O)c1cc([N+](=O)[O-])cc([N+](=O)[O-])c1 | -0.6% (inactive) | -0.7% (inactive) | -2.1% (inactive) | -0.4% (inactive) | 0% (inactive) | 15.3% (inactive)
31 | CC(=O)Oc1cccc2c1C(=O)C1CC(O)C3(C=O)OC(C)(C)OC2(C)C13 (configuration not stated) | 8.45% (inactive) | -2.6% (inactive) | 5.95% (inactive) | 4.7% (inactive) | -3.45% (inactive) | 3.6% (inactive)
32 | CC(C)(C)c1ccc(OCC(=O)O)cc1 | -17.3% (inactive) | -12% (inactive) | -7.2% (inactive) | -17.4% (inactive) | -8.4% (inactive) | -6.6% (inactive)
33 | CN(C)c1ccc(C=C(c2ccc(N)cc2)c2ccc(N)cc2)cc1 | 9.25% (inactive) | -1.05% (inactive) | 24.3% (inactive) | -0.6% (inactive) | 52.4% (inactive) | 20.6% (inactive)
34 | Nc1cccc(CNC(=O)COc2ccc(Cl)cc2C(=O)O)c1 | -0.9% (inactive) | 14% (inactive) | -2.7% (inactive) | -7.6% (inactive) | 18.4% (inactive) | 10.4% (inactive)
35 | O=C(Cc1ccccc1)NCc1ccccc1 | -1.7% (inactive) | -7.15% (inactive) | 13.9% (inactive) | -3.3% (inactive) | 2.55% (inactive) | 8.7% (inactive)
36 | CCCNC(C)=O | 12.2% (inactive) | -26.1% (inactive) | -24.9% (inactive) | -27.1% (inactive) | -8.55% (inactive) | -1.25% (inactive)
37 | CS/C(=N/S(=O)(=O)c1ccccc1)NNC(=S)Nc1ccc(C(C)C)cc1 | 14% (inactive) | -12.6% (inactive) | 27.2% (inactive) | 22.6% (inactive) | 28.3% (inactive) | 25.9% (inactive)
